The source of these data is PubChem BioAssay AID743415 (Broad Institute, 2014).

Entries with a potency or affinity are not part of this list. Active and inactive are the calls of the source.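 Rule for the calls: active = compounds lowering Shn3 expression whose fitted half-maximal concentration is at most twice the top valid dose; inconclusive = flat partial decrease or an invalid curve fit; inactive = the rest.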

The nature of this experiment: Shn3 transcript knock-down in Clone20 cells – cell-based, qPCR, cherry-pick, dose response (AID 743415). Conditions: Shn3 mRNA qPCR, overnight; series mostly up to 35 µM.
In the case of `Cc1nc2ccccc2cc1OCc1ccc(F)cc1`, the compound was classed as inactive.
The result for `COCOCCn1cc(CN2CCS(=O)(=O)N(Cc3ccc(-c4ccc(Cl)c(Cl)c4)cc3)C(C(C)C)C2=O)nn1` (stereo unspecified) reads “inactive”; that for `Cc1ccccc1OCCOC(=O)c1cc(S(=O)(=O)N2CCCCC2)ccc1N1CCOCC1`, “inactive”; that for `Cc1nc2scc(C)n2c(=O)c1S(=O)(=O)Nc1ccc(N2CCOCC2)c(Cl)c1`, “inactive”.
With `O=C(Cn1cnc2ccccc21)Nc1cccc(S(=O)(=O)N2CCCC2)c1` the entry was “inactive”; with `Oc1ccc(-c2n[nH]c(C(F)(F)F)c2-c2ccccc2)c(O)c1`, “inactive”; with `CC(C)c1nc(SCC(=O)Nc2cccc(C(F)(F)F)c2)c2c(=O)n(C)c(=O)n(C)c2n1`, “inactive”.
The result for `CC(Sc1nc2ccccc2c(=O)n1C)C(=O)N(C)C1CCCCC1` (stereo unspecified) reads “inactive”.
Take `Cc1cccc(-c2noc(CN(C(=O)C(c3ccccc3)c3ccccc3)C(C)C)n2)c1`: the compound was classed as inactive.
Turning to `CCOc1ccc(Cn2nnc(C(=O)Nc3cc(OC)cc(OC)c3)c2N)cc1`, the result was inactive.
As to `Cc1ccc2c(c1)nnn2C1CCN(S(=O)(=O)c2ccc(C(=O)N3C(C)CCCC3C)cc2)CC1` (stereo unspecified), the outcome was inactive.
For `CCOC(=O)N1CCN(c2ccc(S(=O)(=O)N(Cc3ccccc3)Cc3ccccc3)cn2)CC1`, the outcome was inactive.
The result for `Cc1ccc(-c2nc3ncccc3o2)cc1NC(=O)c1sc2ccccc2c1Cl` reads “inactive”; that for `Cc1onc(-c2ccccc2Cl)c1C(=O)N(C)C1CCCCC1`, “inactive”; that for `CCCn1c(C)cc(C(=O)CN2C(=O)c3ccccc3S2(=O)=O)c1C`, “inactive”.
In the case of `COc1cccc(-n2c(C)nc3c(cnn3-c3ccc(Cl)cc3)c2=O)c1`, the outcome was inactive.
